PLK1 PBD block = PLK1 (human) polo-box domain binding inhibition; Plk1 PBD binding of FITC phosphopeptide, fluorescence polarization; 360,000 compounds, 2.8% hits; AID 720504; P53350; Potency, µM, for the others: max response, negative = inhibition, most hits filed as inhibitors; note: potency is the fitted concentration of half-maximal effect; series mostly up to about 57 µM; nearly all actives have a fitted effect of over 65% in size
GALK inh = inhibitors of human galactokinase | P51570 | Purified GALK, Kinase-Glo residual ATP luminescence | Potency, µM (highest dose often 57.5 µM), for the others: top-dose activity change, negative = inhibition, actives largely listed as inhibitors | 270,000 compounds, 0.007% hits | AID 1868; note: potency is the fitted concentration of half-maximal effect
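Kinase-Glo Plus luminescence measured ATP left after a 1 h room-temperature reaction. The reaction used 5 nM GALK, 100 uM galactose and 35 uM ATP at pH 8.0 (20 mM HEPES, 5 mM MgCl2, 60 mM NaCl, 1 mM DTT, 0.01% BSA).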
USP2a block = USP2a (human) protease inhibition | USP2 core, Ub-CHOP2 coupled fluorogenic reporter, 485/531 | Potency, µM (top dose mostly 38.3 µM), for the others: at the highest dose activity change, negative = inhibition, hits mostly inhibitors | 330,000 compounds, 0.01% hits | AID 463254;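 note: potency is the fitted concentration of half-maximal effect; plate controls were DMSO wells for no effect and full inhibition by NEM control for full effect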
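Deubiquitinase activity read as fluorescence (485/531 nm) after Ub-CHOP2 cleavage activates the enterokinase reporter on its substrate; USP2 core 10nM, Ub-CHOP2 and substrate 25nM each, 30min compound preincubation then 60min RT; data normalized to NEM, curves fitted.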
Coupling enz = counter-screen for Giardia aldolase inhibitors: coupling enzyme system. coupling enzyme system counterscreen, AmpLite Red fluorescence. activity change, negative = inhibition, % at 58.2 µM, hits read low. 290,000 compounds, 0.67% hits; in the data active = activity change below about -30%
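Coupling enzymes only (glyceraldehyde-3-phosphate) + compound, at 57.5 uM final, 10 min RT; add substrate/coupling/AmpLite Red mix, 20 min RT; fluorescence ex 525/em 598 nm. Actives flag coupling-system interference.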
VDR inh = blocks the human vitamin D receptor; VDR-SRC2-3 peptide fluorescence polarization, 2 h; Potency, µM, for inactives: max response, negative = inhibition, hits mostly inhibitors; 400,000 compounds, 0.93% hits; note: potency is the fitted concentration of half-maximal effect
Target sequence (P11473 whole entry, looked up): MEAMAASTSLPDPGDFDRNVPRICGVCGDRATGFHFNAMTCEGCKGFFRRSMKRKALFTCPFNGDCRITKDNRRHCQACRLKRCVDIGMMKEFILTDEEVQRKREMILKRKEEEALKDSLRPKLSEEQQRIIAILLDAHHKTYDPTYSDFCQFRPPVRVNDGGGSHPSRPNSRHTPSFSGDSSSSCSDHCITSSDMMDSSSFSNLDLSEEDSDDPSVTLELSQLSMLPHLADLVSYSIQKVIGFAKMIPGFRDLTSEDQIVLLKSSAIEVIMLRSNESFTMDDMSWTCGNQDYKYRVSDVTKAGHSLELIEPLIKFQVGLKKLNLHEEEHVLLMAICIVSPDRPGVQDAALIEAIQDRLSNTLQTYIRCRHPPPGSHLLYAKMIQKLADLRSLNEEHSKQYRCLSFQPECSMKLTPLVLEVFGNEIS
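Compounds are added to VDR with labelled SRC2-3 coactivator peptide and held 2 h at room temperature. Inhibition of the VDR–peptide interaction is then read as a change in fluorescence polarization.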
USP1 inh = inhibitors of human USP1/UAF1 deubiquitinase; O94782; recombinant USP1/UAF1, Ub-Rhodamine cleavage fluorescence; Potency, µM (top dose mostly 57.1 µM), for the others: top-dose activity change, negative = inhibition, actives largely listed as inhibitors; 390,000 compounds, 0.23% hits; AID 743255; note: potency is the fitted concentration of half-maximal effect; nearly all actives have a fitted effect of over 60% in size
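In this screen, compounds sit with the deubiquitinase complex (1nM) for 15 min at room temperature before Ub-Rho is added at 150nM final. Fluorescence rise is then followed for 6 reads every 60 seconds.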
An asterisk follows results filed as active. Hits are enriched below; roughly 3.2% of the tested compounds scored in any of these assays. Unless noted, calls come from the whole dose curve; as a rule, active = well fitted curve in the direction sought with a large enough effect; inconclusive = small, poorly fitted or top-dose-only effect, or another doubt; inactive = no such curve, though single readings can be large; an effect the other way counts as inactive or inconclusive. Unless noted, % is set by controls: 0 for no effect and ±100 for the full control effect.

How did COc1ccc(CN2CCc3ccc(NC(=O)c4ccncc4)cc3C2)c(F)c1 do in these assays?
PLK1 PBD block: 7%; GALK inh: -5%; USP2a block: 3%; VDR inh: 1%; USP1 inh: -11%

How did O=C(O)c1cccc(Cn2c(Cl)c(/C=N/NC(=O)c3ccccc3)sc2=O)c1 do in these assays?
PLK1 PBD block: -6%; GALK inh: -4%; USP2a block: 3%; Coupling enz: 8; VDR inh: -7%; USP1 inh: -19%

What do the screens show for `O=S(=O)(NN1CCOCC1)c1ccc(Cl)s1`?
PLK1 PBD block: 21µM*; GALK inh: 2%; USP2a block: 0%; Coupling enz: -6; VDR inh: 9%; USP1 inh: -9%

How did O=C1N[C@H](Cc2ccccc2)COC(=O)[C@H](Cc2ccc(F)cc2)C/C=C\C[C@H]1CC(=O)N(CCO)Cc1ccccc1 do in these assays?
PLK1 PBD block: -6%; USP2a block: -8%; VDR inh: -4%; USP1 inh: -24%

What do the screens show for `COc1ccccc1NC(=S)N(CCCN1CCOCC1)Cc1cn(C)c2ccccc12`?
PLK1 PBD block: inconclusive; GALK inh: -2%; USP2a block: 0%; Coupling enz: 0; VDR inh: -14%; USP1 inh: inconclusive

How did O=C(CNS(=O)(=O)c1ccccc1)N/N=C/c1ccc(O)cc1 do in these assays?
PLK1 PBD block: -15%; GALK inh: 10%; USP2a block: 1%; Coupling enz: 2; VDR inh: 3%; USP1 inh: -10%

Results for CCc1nnc(NC(=O)c2nc(S(=O)(=O)Cc3ccc(C)cc3)ncc2Cl)s1 ?
PLK1 PBD block: 24µM*; GALK inh: -1%; USP2a block: 0%; VDR inh: 22µM*; USP1 inh: -15%

How did CC(C)NCCCCOc1cccc(Br)c1 do in these assays?
PLK1 PBD block: 19µM*; GALK inh: -4%; USP2a block: 3%; Coupling enz: 1; VDR inh: inconclusive; USP1 inh: 4%

Results for CCOc1ccccc1NC(=O)C(Sc1ccccc1)c1ccccc1 (stereo unspecified) ?
PLK1 PBD block: 21µM*; GALK inh: 0%; USP2a block: 3%; Coupling enz: -1; VDR inh: -19%; USP1 inh: -6%

How did Cc1ccc2c(c1)C(=O)C(=O)N2Cc1ccc(Cl)cc1 do in these assays?
PLK1 PBD block: inconclusive; USP2a block: -2%; VDR inh: 25µM*; USP1 inh: -16%

Results for O=C(/C=C/c1ccc(Cl)cc1)NC(=S)Nc1ccc(N2CCOCC2)c(Cl)c1 ?
PLK1 PBD block: 19µM*; GALK inh: 0%; USP2a block: 1%; Coupling enz: 4; VDR inh: -7%; USP1 inh: -19%

Results for Cc1ccc(CNC(=O)CCS(=O)(=O)c2ccc(Cl)cc2)cc1 ?
PLK1 PBD block: -19%; GALK inh: 1%; USP2a block: 4%; Coupling enz: -1; VDR inh: -9%; USP1 inh: -19%

What do the screens show for `COc1ccc(NC(=S)N(CCC(C)C)C2CCN(C(C)C)CC2)cc1Cl`?
PLK1 PBD block: 2.1µM*; GALK inh: 2%; USP2a block: 0%; Coupling enz: -47*; VDR inh: inconclusive; USP1 inh: -14%

What do the screens show for `CC(=O)Nc1nc(=S)ss1`?
PLK1 PBD block: 24µM*; GALK inh: -2%; USP2a block: -1%; Coupling enz: 6; VDR inh: 45µM*; USP1 inh: -15%

How did Cc1cc(C)c(C#N)c(SCc2nnc(-c3ccccc3)o2)n1 do in these assays?
PLK1 PBD block: -15%; GALK inh: 1%; USP2a block: -1%; Coupling enz: 15; VDR inh: -13%; USP1 inh: -23%

How did CCc1nc2ccc(C(=O)NCc3ccccc3C)cc2nc1CC do in these assays?
VDR inh: 19%; USP1 inh: -13%

What do the screens show for `COc1ccc(-n2nnnc2SCC(=O)N2CCN(C(=O)c3ccco3)CC2)cc1OC`?
PLK1 PBD block: 19µM*; GALK inh: 1%; USP2a block: 0%; Coupling enz: 2; VDR inh: -23%; USP1 inh: 5%

How did CCCN(CCC)Cc1cc(=O)oc2cc(C)ccc12 do in these assays?
PLK1 PBD block: -2%

How did CC(=O)NC1=NN(C(C)=O)C(c2ccccc2)S1 (stereo unspecified) do in these assays?
PLK1 PBD block: 4.7µM*; GALK inh: 0%; USP2a block: 4%; Coupling enz: -1; VDR inh: inconclusive; USP1 inh: -1%

How did CCN1C(=O)/C(=C\c2ccc(-c3ccc([N+](=O)[O-])cc3OC)o2)SC1=Nc1cccc(C(=O)O)c1 do in these assays?
PLK1 PBD block: 21µM*; GALK inh: -8%; USP2a block: 9%; Coupling enz: 0; VDR inh: inconclusive; USP1 inh: inconclusive

What do the screens show for `O=C(COc1ccc2c(c1)OCO2)Nc1nnc(Cc2ccccc2)s1`?
PLK1 PBD block: 24µM*; GALK inh: 3%; USP2a block: 1%; Coupling enz: 1; VDR inh: inconclusive; USP1 inh: -24%

How did CCN(CC)S(=O)(=O)c1ccc(C(=O)Nc2ccc(Cc3ccncc3)cc2)cc1 do in these assays?
PLK1 PBD block: -18%; GALK inh: 2%; USP2a block: 4%; Coupling enz: 0; VDR inh: 3%; USP1 inh: -9%

Results for CSc1cc(-c2ccc(Cl)cc2)c(C(=O)NN)s1 ?
PLK1 PBD block: -5%; GALK inh: -4%; USP2a block: -1%; Coupling enz: 0; VDR inh: inconclusive; USP1 inh: -7%

Results for Cc1cccc(NC(=S)NC2CC3CCCC(C2)N3Cc2ccccc2)c1C (stereo unspecified) ?
PLK1 PBD block: -22%; GALK inh: -2%; USP2a block: 2%; Coupling enz: 1; VDR inh: -2%; USP1 inh: -7%

How did COc1ccc(NCC(=O)N/N=C/c2cc([N+](=O)[O-])ccc2N2CCCC2)cc1 do in these assays?
PLK1 PBD block: 13µM*; GALK inh: 0%; USP2a block: 4%; Coupling enz: -10; VDR inh: inconclusive; USP1 inh: -21%

Results for COc1ccc(-n2c(CN3CCN(c4ccc(F)cc4)CC3)nc3ccc([N+](=O)[O-])cc3c2=O)c(OC)c1 ?
PLK1 PBD block: -6%; GALK inh: -1%; USP2a block: -9%; Coupling enz: -5; VDR inh: -19%; USP1 inh: -18%

How did O=c1c(=O)n(Cc2ccc(Cl)cc2)ccn1Cc1ccc(F)cc1 do in these assays?
VDR inh: -2%; USP1 inh: 26%
